An excerpt weighted towards active compounds, which were near 2.8% of everything screened.
esBAF inh = blocks esBAF chromatin remodeling in mouse ES cells. Bmi1-luciferase knock-in reporter, 24 h; 100% = twice the neutral-well signal. reporter increase, % at 12.5 µM. 2% of 350,000 active; in the data active = activation above about 40%; inconclusive = no clear call, values can overlap the other calls;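 note: 0% = median of the plate's neutral control wells and 100% = double that signal; a rise in the Bmi1 reporter signal indicates esBAF inhibition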
FXN GAA850 act = increases GAA850 frataxin promoter reporter activity. HEK293 lucGAA850 FXN promoter luciferase reporter, 24 h; percent of 10 µM SAHA response. activation, % at 6 µM. 0.56% of 360,000 active. AID 540364;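 active = activation above the average of all compounds screened plus 3 SD, cutoff fixed separately per campaign, cut at about 7.5% in these data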;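 note: 0% = DMSO wells and 100% = 10 µM SAHA wells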
MITF TRPM1 HTS = increases MITF-driven TRPM1 promoter luciferase signal; SK-MEL-5 TRPM1-promoter luciferase, 24 h; % of positive control, neutral wells = 0; 0.75% of 300,000 active; activation, % at 12.5 µM;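 active = mean activation of at least 80% with every replicate also reaching 80%; inconclusive = mean reaches 80% but some replicate falls short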;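 note: 0% = neutral control wells and 100% = parthenolide positive control wells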
Wnt act = activators of Wnt/beta-catenin signaling | Wnt/beta-catenin reporter cell assay, activator, plate reader | activation, % at 9.35 µM | 1.2% of 300,000 active; in the data active = activation above about 30%, passing the limit was not always enough; inconclusive = no clear call, values can overlap the other calls;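 note: 0% = neutral control wells and 100% = positive control wells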
An asterisk follows results filed as active.

Results for CCCC(=O)Nc1ccc2c(c1)C(=O)N(C)C[C@@H](OC)[C@@H](C)CN(C(=O)c1ccncc1)[C@H](C)CO2 ?
esBAF inh: -4.3

How did Cc1sc2nc3n(c(=O)c2c1C)CCCCC3 do in these assays?
esBAF inh: 13.9; FXN GAA850 act: -0.1; MITF TRPM1 HTS: 13.5

Results for OCCc1ccc(-c2ccc(Cl)cc2)o1 ?
esBAF inh: 51.6*; FXN GAA850 act: 2.2; MITF TRPM1 HTS: 53.9; Wnt act: 1.0

What do the screens show for `CC(=O)Nc1ccc(C(=O)Nc2ccc3c(c2)OCCO3)cc1`?
esBAF inh: -6.6; FXN GAA850 act: -2.0; MITF TRPM1 HTS: 40.8; Wnt act: 24.5

Results for CCC(=O)N(C)C[C@@H]1Oc2ncc(-c3ccc(F)cc3)cc2C(=O)N([C@@H](C)CO)C[C@@H]1C ?
esBAF inh: 3.4

How did Clc1ccc(CSc2ncn(-c3ccccc3)n2)cc1 do in these assays?
esBAF inh: 57.7*; FXN GAA850 act: -0.8; MITF TRPM1 HTS: 16.5

What do the screens show for `Cc1ccnc(NC(=O)Nc2ccc3c(c2)N(C)C(=O)CS3)c1`?
FXN GAA850 act: 5.3; MITF TRPM1 HTS: 187.2*; Wnt act: 23.6

How did Cc1noc(C)c1NC(=O)N(C)C[C@H]1Oc2cc(C#CCC3CCCC3)ccc2S(=O)(=O)N([C@@H](C)CO)C[C@H]1C do in these assays?
esBAF inh: -1.0

How did O=C(COc1ccc(Cl)cc1Cl)NC(=O)N1CCCCC1 do in these assays?
esBAF inh: 59.1*; FXN GAA850 act: 3.0; MITF TRPM1 HTS: 95.0*

Results for O=C(NCCN1CCOCC1)c1cc(-c2ccc(F)cc2)on1 ?
FXN GAA850 act: 6.3; MITF TRPM1 HTS: -26.2

Results for O=C(COc1ccc(Cl)cc1Cl)NCc1ccncc1 ?
esBAF inh: -1.5; FXN GAA850 act: 0.9; MITF TRPM1 HTS: 0.0

How did COc1ccc(S(=O)(=O)Nc2cccc3c2O[C@H](CN(C)Cc2ccc(Cl)c(Cl)c2)[C@@H](C)CN([C@@H](C)CO)C3=O)cc1 do in these assays?
esBAF inh: 1.8

How did C[C@H](NC(=O)C[C@H]1C[C@@H]2c3cc(NC(=O)C4CCC4)ccc3O[C@@H]2[C@@H](CO)O1)c1ccccc1 do in these assays?
esBAF inh: 2.6

How did CC(C)CC(=O)N/C(N)=N/c1nc2ccccc2o1 do in these assays?
esBAF inh: 74.9*; FXN GAA850 act: 2.9; MITF TRPM1 HTS: 85.5*; Wnt act: 53.2*

How did N#Cc1c(/N=C/c2ccc(-c3ccccc3C(=O)O)o2)sc2c1CCCC2 do in these assays?
esBAF inh: 57.1*; FXN GAA850 act: 2.6; MITF TRPM1 HTS: 37.8; Wnt act: 8.9

What do the screens show for `Cc1nn(-c2ccc(N3CCCCC3)nn2)c(C)c1CCC(=O)Nc1ccc(F)c(F)c1`?
esBAF inh: 55.0*; FXN GAA850 act: 4.7; MITF TRPM1 HTS: 59.6; Wnt act: 13.9

What do the screens show for `CN1C[C@H](O)COC[C@@H]2O[C@@H](CC(=O)N3CCN(c4ccccc4)CC3)CC[C@H]21`?
esBAF inh: -1.9

What do the screens show for `Brc1ccc(-c2csc(-c3ccncc3)n2)cc1`?
FXN GAA850 act: 3.0; MITF TRPM1 HTS: inconclusive; Wnt act: 54.5*

What do the screens show for `C/C(=N\Nc1cccc(C(=O)O)c1)c1ccc(Cl)s1`?
esBAF inh: 72.8*; FXN GAA850 act: 2.3; MITF TRPM1 HTS: 68.1; Wnt act: 16.4

How did COc1cccc(N2CCN(C(=O)c3ccc4nc(N5CCC(C)CC5)sc4c3)CC2)c1 do in these assays?
Wnt act: 6.4

How did O=C(Nc1ccccn1)c1ccc(Cl)c(S(=O)(=O)N2CCCC2)c1 do in these assays?
esBAF inh: 56.4*; FXN GAA850 act: 3.6; MITF TRPM1 HTS: 41.4; Wnt act: 2.8

Results for O=C(Nc1nccs1)c1ccc(COc2ccccc2)o1 ?
esBAF inh: 51.5*; FXN GAA850 act: 5.9; Wnt act: -0.3

Results for Cc1cccc(NC(=O)/C(C#N)=C/c2ccc[nH]2)c1C ?
esBAF inh: 48.8*; FXN GAA850 act: 3.1; MITF TRPM1 HTS: 12.7; Wnt act: 6.8

Results for O=C(Nc1nccs1)c1cc2c(s1)-c1ccccc1OC2 ?
esBAF inh: 103.2*; FXN GAA850 act: 2.6; MITF TRPM1 HTS: 41.2; Wnt act: inconclusive

How did Cc1cc(C(=O)OCC(=O)Nc2c(F)cccc2F)c(C)n1-c1ccccc1 do in these assays?
esBAF inh: 48.4*; FXN GAA850 act: 0.7; MITF TRPM1 HTS: 27.9; Wnt act: 13.8

Compound activity deposited in PubChem BioAssay by several laboratories.
